PubChem BioAssay AID1159580 (chemical genetic matrix, 2015)
Several values for one entry are separate records, joined by “and”; a condition that tells them apart may be missing. Equal entries are not always repeated. In all, about 5,500 compounds went through this assay and about 2,000 (36%) were called active. About 18% were inconclusive and are not listed. Cut-off read from the data, not from the text of the source: active = normalized growth mostly below about 0.91 (no sharp cut-off); inconclusive = no clear call, values can overlap the other calls; inactive = mostly above about 0.92. The list shows a part of the results.

Test: chemical genetic growth profiling, strain panel (AID 1159580);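 note: tested at 20 µM; growth read once vehicle control cultures reached saturation at 30 °C; 1 = growth at the plate median or of vehicle wells; lower values mean less growth of the strain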
Details: growth OD

Measured: normalized growth

NC(Cc1ccc(Cl)cc1)C(=O)O (centres undefined)
inactive: S. cerevisiae deletion strains, locus YJR075W, strain HOC1, active compounds read low 0.999 and 1.06 | S. cerevisiae deletion strains, locus YKL009W, strain mrt4, active compounds read low 1.03 | S. cerevisiae deletion strains, locus YKL068W, active compounds read low 0.994 | S. cerevisiae deletion strains, locus YKL085W, strain MDH1 (second series), active compounds read low 0.994 | S. cerevisiae deletion strains, locus YKL085W, strain MDH1, active compounds read low 0.994 | S. cerevisiae deletion strains, locus YKL160W, strain elf1, active compounds read low 0.996 | S. cerevisiae deletion strains, locus YKL190W, strain CNB1, active compounds read low 0.991 | S. cerevisiae deletion strains, locus YKR001C, strain vps1, active compounds read low 1.02 | S. cerevisiae deletion strains, locus YKR026C, strain gcn3, active compounds read low 1 | S. cerevisiae deletion strains, locus YKR091W, strain srl3, active compounds read low 0.993 | S. cerevisiae deletion strains, locus YLL001W, strain dnm1, active compounds read low 0.984 | S. cerevisiae deletion strains, locus YLL026W, active compounds read low 0.999 | S. cerevisiae deletion strains, locus YLL041C, strain sdh2, active compounds read low 1 | S. cerevisiae deletion strains, locus YLR027C, strain aat2, active compounds read low 0.999 | S. cerevisiae deletion strains, locus YLR039C, strain RIC1, active compounds read low 0.994 | S. cerevisiae deletion strains, locus YLR058C, strain SHM2, active compounds read low 0.981 | S. cerevisiae deletion strains, locus YLR102C, strain apc9, active compounds read low 0.998 | S. cerevisiae deletion strains, locus YLR113W, strain HOG1, active compounds read low 0.971 | S. cerevisiae deletion strains, locus YLR221C, strain rsa3, active compounds read low 0.996 | S. cerevisiae deletion strains, locus YLR258W, strain gsy2, active compounds read low 0.988 | S. cerevisiae deletion strains, locus YLR262C, strain YPT6 (second series), active compounds read low 1.02 | S. cerevisiae deletion strains, locus YLR262C, strain YPT6, active compounds read low 0.955 | S. cerevisiae deletion strains, locus YLR268W, strain sec22, active compounds read low 1 | S. cerevisiae deletion strains, locus YLR320W, strain mms22, active compounds read low 0.996 | S. cerevisiae deletion strains, locus YLR330W, strain CHS5, active compounds read low 0.992 | S. cerevisiae deletion strains, locus YLR342W, strain FKS1 (second series), active compounds read low 1.02 | S. cerevisiae deletion strains, locus YLR342W, strain FKS1, active compounds read low 0.999 | S. cerevisiae deletion strains, locus YLR357W, strain rsc2, active compounds read low 0.977 | S. cerevisiae deletion strains, locus YLR370C, strain arc18, active compounds read low 1 | S. cerevisiae deletion strains, locus YLR371W, strain rom2, active compounds read low 0.993 | S. cerevisiae deletion strains, locus YLR384C, strain iki3, active compounds read low 0.986 | S. cerevisiae deletion strains, locus YLR418C, strain cdc73, active compounds read low 1.04 | S. cerevisiae deletion strains, locus YML016C, strain PPZ1, active compounds read low 0.986 | S. cerevisiae deletion strains, locus YML032C, strain rad52, active compounds read low 0.983 | S. cerevisiae deletion strains, locus YML120C, strain ndi1, active compounds read low 0.993 | S. cerevisiae deletion strains, locus YML124C, strain tub3, active compounds read low 0.998 | S. cerevisiae deletion strains, locus YMR058W, strain fet3, active compounds read low 1.02 | S. cerevisiae deletion strains, locus YMR078C, strain ctf18, active compounds read low 0.992 | S. cerevisiae deletion strains, locus YMR125W, strain sto1, active compounds read low 0.993 | S. cerevisiae deletion strains, locus YMR129W, active compounds read low 0.995 | S. cerevisiae deletion strains, locus YMR205C, strain PFK2, active compounds read low 0.991 | S. cerevisiae deletion strains, locus YMR223W, strain ubp8, active compounds read low 1.01 | S. cerevisiae deletion strains, locus YMR231W, strain pep5, active compounds read low 0.993 | S. cerevisiae deletion strains, locus YMR263W, strain SAP30, active compounds read low 0.991 and 0.983 | S. cerevisiae deletion strains, locus YMR307W, strain GAS1, active compounds read low 1.06 | S. cerevisiae deletion strains, locus YNL067W, strain RPL9B, active compounds read low 0.986 | S. cerevisiae deletion strains, locus YNL071W, strain lat1, active compounds read low 1 | S. cerevisiae deletion strains, locus YNL128W, strain TEP1, active compounds read low 0.976 | S. cerevisiae deletion strains, locus YNL153C, strain GIM3, active compounds read low 0.983 and 1.07 | S. cerevisiae deletion strains, locus YNL175C, strain NOP13, active compounds read low 0.986 | S. cerevisiae deletion strains, locus YNL183C, strain NPR1, active compounds read low 0.891 | S. cerevisiae deletion strains, locus YNL209W, strain ssb2, active compounds read low 1 | S. cerevisiae deletion strains, locus YNL224C, strain SQS1, active compounds read low 1.01 | S. cerevisiae deletion strains, locus YNL233W, strain BNI4, active compounds read low 0.991 | S. cerevisiae deletion strains, locus YNL248C, strain rpa49, active compounds read low 1.01 | S. cerevisiae deletion strains, locus YNL250W, strain rad50, active compounds read low 0.988 | S. cerevisiae deletion strains, locus YNL271C, strain bni1, active compounds read low 1 | S. cerevisiae deletion strains, locus YNL298W, strain CLA4, active compounds read low 0.985 | S. cerevisiae deletion strains, locus YNL307C, strain MCK1, active compounds read low 1.01 | S. cerevisiae deletion strains, locus YNL322C, strain KRE1 (second series), active compounds read low 0.983 | S. cerevisiae deletion strains, locus YNL322C, strain KRE1, active compounds read low 0.989 | S. cerevisiae deletion strains, locus YNR049C, strain mso1, active compounds read low 1 | S. cerevisiae deletion strains, locus YNR052C, strain pop2, active compounds read low 0.986 | S. cerevisiae deletion strains, locus YOL006C, strain TOP1, active compounds read low 0.991 | S. cerevisiae deletion strains, locus YOL012C, strain htz1 1.95 | S. cerevisiae deletion strains, locus YOL147C, strain pex11, active compounds read low 1.01 | S. cerevisiae deletion strains, locus YOR001W, strain rrp6, active compounds read low 1 | S. cerevisiae deletion strains, locus YOR061W, strain CKA2, active compounds read low 0.97 | S. cerevisiae deletion strains, locus YOR069W, strain VPS5, active compounds read low 0.997 | S. cerevisiae deletion strains, locus YOR070C, strain gyp1, active compounds read low 0.988 | S. cerevisiae deletion strains, locus YOR080W, strain dia2, active compounds read low 0.992 | S. cerevisiae deletion strains, locus YOR083W, strain WHI5, active compounds read low 1.02 | S. cerevisiae deletion strains, locus YOR106W, strain vam3, active compounds read low 0.987 | S. cerevisiae deletion strains, locus YOR136W, strain idh2, active compounds read low 0.995 | S. cerevisiae deletion strains, locus YOR144C, strain elg1, active compounds read low 1 | S. cerevisiae deletion strains, locus YOR184W, strain ser1, active compounds read low 1 | S. cerevisiae deletion strains, locus YOR231W, strain MKK1, active compounds read low 0.991 | S. cerevisiae deletion strains, locus YOR265W, strain rbl2, active compounds read low 0.986 | S. cerevisiae deletion strains, locus YOR270C, strain vph1, active compounds read low 1.02 | S. cerevisiae deletion strains, locus YOR290C, strain snf2, active compounds read low 0.965 | S. cerevisiae deletion strains, locus YOR316C, strain cot1, active compounds read low 0.993 | S. cerevisiae deletion strains, locus YPL051W, strain arl3, active compounds read low 0.992 | S. cerevisiae deletion strains, locus YPL055C, strain LGE1, active compounds read low 0.976 | S. cerevisiae deletion strains, locus YPL078C, strain atp4, active compounds read low 1 | S. cerevisiae deletion strains, locus YPL106C, strain sse1, active compounds read low 0.97 | S. cerevisiae deletion strains, locus YPL240C, strain hsp82, active compounds read low 1 | S. cerevisiae deletion strains, locus YPL241C, strain CIN2, active compounds read low 0.995 and 1.01 | S. cerevisiae deletion strains, locus YPL256C, strain CLN2, active compounds read low 0.969 | S. cerevisiae deletion strains, locus YPR119W, strain clb2, active compounds read low 0.993 | S. cerevisiae deletion strains, locus YPR141C, strain kar3, active compounds read low 0.992 | S. cerevisiae deletion strains, locus YPR163C, strain tif3, active compounds read low 1 | S. cerevisiae deletion strains, locus YPR167C, strain met16, active compounds read low 0.996 | S. cerevisiae deletion strains, strain wtn01, active compounds read low 0.99 | S. cerevisiae strains, strain wild type, active compounds read low 0.998
